Assay results published in PubChem BioAssay (NCATS).
Records with an inconclusive call do not appear. A call without a number means that no potency is given here. The source made the active and inactive calls. Calls follow the shape of the dose curve; as a rule, active = well fitted curve in the direction sought with a large enough effect; inconclusive = small, poorly fitted or top-dose-only effect, or another doubt; inactive = no such curve, though single readings can be large; an effect the other way counts as inactive or inconclusive.

Experiments:
[1] = target: Luciferin 4-monooxygenase (Photinus pyralis) (UniProt P08659); assay: Biochemical firefly luciferase enzyme assay for NPC (AID 624030);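 also: purified P. pyralis luciferase at 10 nM with luciferin and ATP substrate; series mostly up to about 59 µM; nearly all actives have a fitted effect of over 70% in size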
In short: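 Purified P. pyralis luciferase at 10 nM in 50 mM Tris Acetate (final), luminescence read within 5 minutes of enzyme addition to compounds. Activity normalised to PTC124 versus DMSO; concentration-response curves classed by r2, magnitude and activity.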

[2] = target: Voltage-gated inwardly rectifying potassium channel KCNH2 (Homo sapiens) (UniProt Q12809); assay: qHTS Assay for Small Molecule Inhibitors of the Human hERG Channel Activity (AID 588834);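 also: top concentration of the series differs between compounds; lower thallium flux fluorescence means stronger hERG block; nearly all actives have a fitted effect of over 50% in size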
In short: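 U2OS cells transduced with hERG via BacMam (MOI ~100), plated 2000/well, loaded with FluxOR thallium dye, compound ~10 min, then stimulation buffer; fluorescence decrease read kinetically; AC50 from Hill fits.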

[3] = S16 Schwann cell viability assay (CellTiter-Glo assay) (AID 624031);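 also: native untransfected S16 rat Schwann cells; cellular ATP luminescence as a viability measure; series mostly up to about 58 µM; nearly all actives have a fitted effect of over 70% in size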
In short: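 Rat S16 Schwann cells without reporter constructs received compound or DMSO for 24 h at 37 °C under 5% CO2. Cellular ATP was then quantified by CellTiter-Glo luminescence, with vehicle wells defined as 0% activity and cell-free wells as reference.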

Chain of Luciferin 4-monooxygenase (Photinus pyralis) (P08659 whole entry, looked up): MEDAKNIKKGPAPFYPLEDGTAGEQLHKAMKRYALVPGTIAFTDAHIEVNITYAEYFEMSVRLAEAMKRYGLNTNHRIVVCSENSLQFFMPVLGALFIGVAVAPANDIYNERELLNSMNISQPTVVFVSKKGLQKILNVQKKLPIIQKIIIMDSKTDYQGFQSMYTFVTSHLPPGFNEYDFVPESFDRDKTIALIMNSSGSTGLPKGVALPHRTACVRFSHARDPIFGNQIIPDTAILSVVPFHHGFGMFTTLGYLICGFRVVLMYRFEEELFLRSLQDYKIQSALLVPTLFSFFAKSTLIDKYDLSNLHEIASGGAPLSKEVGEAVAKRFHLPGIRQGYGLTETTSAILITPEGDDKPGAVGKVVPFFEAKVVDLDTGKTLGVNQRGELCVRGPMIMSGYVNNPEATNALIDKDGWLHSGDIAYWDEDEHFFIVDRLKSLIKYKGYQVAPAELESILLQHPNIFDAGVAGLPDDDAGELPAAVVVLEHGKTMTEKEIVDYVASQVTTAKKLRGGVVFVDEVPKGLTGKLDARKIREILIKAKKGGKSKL
Chain of Voltage-gated inwardly rectifying potassium channel KCNH2 (Homo sapiens) (Q12809 whole entry, looked up): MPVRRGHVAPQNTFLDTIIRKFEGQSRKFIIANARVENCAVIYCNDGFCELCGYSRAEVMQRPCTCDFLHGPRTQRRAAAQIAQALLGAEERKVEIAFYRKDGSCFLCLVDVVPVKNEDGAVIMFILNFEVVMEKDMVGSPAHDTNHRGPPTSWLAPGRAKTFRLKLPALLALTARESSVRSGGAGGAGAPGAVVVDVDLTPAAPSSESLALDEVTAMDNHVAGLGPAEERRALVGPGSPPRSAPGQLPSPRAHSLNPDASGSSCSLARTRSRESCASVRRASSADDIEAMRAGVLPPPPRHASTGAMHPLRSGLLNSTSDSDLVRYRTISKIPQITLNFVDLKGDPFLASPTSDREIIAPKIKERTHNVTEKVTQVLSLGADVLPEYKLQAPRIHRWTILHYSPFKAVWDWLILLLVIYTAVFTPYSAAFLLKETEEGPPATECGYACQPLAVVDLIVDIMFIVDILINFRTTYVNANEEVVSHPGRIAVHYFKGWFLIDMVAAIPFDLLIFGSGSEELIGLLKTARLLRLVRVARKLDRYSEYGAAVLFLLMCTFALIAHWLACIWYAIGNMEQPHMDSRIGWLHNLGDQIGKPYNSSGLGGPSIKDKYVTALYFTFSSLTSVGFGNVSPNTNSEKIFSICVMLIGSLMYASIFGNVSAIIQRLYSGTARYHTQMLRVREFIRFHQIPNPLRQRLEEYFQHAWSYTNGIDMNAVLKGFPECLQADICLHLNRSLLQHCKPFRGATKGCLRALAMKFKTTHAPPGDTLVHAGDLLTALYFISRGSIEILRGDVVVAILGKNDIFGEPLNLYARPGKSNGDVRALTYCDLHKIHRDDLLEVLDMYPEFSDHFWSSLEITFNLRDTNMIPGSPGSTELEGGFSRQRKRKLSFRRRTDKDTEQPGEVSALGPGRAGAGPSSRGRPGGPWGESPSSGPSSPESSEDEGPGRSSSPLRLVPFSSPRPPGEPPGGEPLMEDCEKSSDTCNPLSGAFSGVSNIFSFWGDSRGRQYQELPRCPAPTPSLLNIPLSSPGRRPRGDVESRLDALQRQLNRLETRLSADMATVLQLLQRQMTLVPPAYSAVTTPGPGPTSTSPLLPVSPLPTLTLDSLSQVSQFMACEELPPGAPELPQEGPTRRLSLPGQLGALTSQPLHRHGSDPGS

For `Cc1cccc(N(C)C(=S)Oc2ccc3c(c2)CCC3)c1`, the Potency [1] was “inactive”.
In the case of `O=[N+]([O-])c1ccc(O)c2ncccc12`, the Potency [2] is reported as “inactive” and the Potency [1] is reported as “inactive”.
In the case of `CC(=O)N(CC(O)CO)c1c(I)c(C(=O)NCCO)c(I)c(C(=O)NCC(O)CO)c1I` (stereo unspecified), the Potency [1] is reported as “inactive”.
In the case of `CC(NN)c1ccccc1` (stereo unspecified), the Potency [1] is reported as “inactive”.
With `CCC1(c2cnc[nH]2)Cc2ccccc2C1` the Potency [1] was “inactive”.
In the case of `CN1CCC(N(Cc2cccs2)c2ccccc2)CC1`, the Potency [1] is reported as “inactive”.
With `OCCc1ccccc1` the Potency [1] was “inactive”.
In the case of `Nc1ncnc2nc[nH]c12`, the Potency [2] is reported as “inactive”, the Potency [1] is reported as “inactive” and the Potency [3] is reported as “inactive”.
